# A selection: hits, their analogues and other compounds. The true share with any hit is near 3.5%.
# FBW7 activator = human FBW7 E3 ligase activation, primary screen. AID 1259310. normalized activity (activation), % at 26.1 µM. Q969H0. AlphaScreen FBW7–phospho-cyclin E peptide binding, activator screen. 650,000 tested, 0.13% active; in the data active = normalized activity above about 1.9%;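 note: purified mutant Fbw7 with reduced substrate affinity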
# GPR151 activ = human GPR151 activation; Q8TDV0; PathHunter beta-arrestin GPR151 cells, luminescence; activation, % at 11.2 µM; 650,000 tested, 1% active; AID 1508602; in the data active = activation above about 4.9%;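 note: 0% = median of compound wells and 100% = cells with positive control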
# Target sequence (Q8TDV0 whole entry, looked up): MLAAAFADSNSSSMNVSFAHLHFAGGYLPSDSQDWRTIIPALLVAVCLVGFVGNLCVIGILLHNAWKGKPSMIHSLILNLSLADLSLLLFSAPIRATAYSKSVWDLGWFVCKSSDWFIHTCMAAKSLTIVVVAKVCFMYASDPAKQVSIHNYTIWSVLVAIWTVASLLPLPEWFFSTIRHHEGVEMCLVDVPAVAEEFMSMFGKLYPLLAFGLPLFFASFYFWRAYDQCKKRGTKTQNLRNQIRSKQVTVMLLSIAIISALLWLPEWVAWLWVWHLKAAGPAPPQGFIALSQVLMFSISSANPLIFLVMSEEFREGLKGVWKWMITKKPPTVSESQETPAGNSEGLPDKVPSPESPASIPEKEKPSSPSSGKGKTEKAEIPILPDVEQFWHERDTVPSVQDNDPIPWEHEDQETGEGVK
# MITF inh = blocks human microphthalmia-associated transcription factor | inhibition, % at 2.6 µM | 650,000 tested, 0.91% active | AlphaScreen MITF homodimerization, bead proximity signal | O75030 | AID 1259374; in the data active = inhibition above about 50%;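 note: 0% = vehicle wells with protein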
# TEAD-YAP block = TEAD-YAP interaction inhibition; HEK-TIYL cells, TEAD-Gal4/YAP UAS-luciferase luminescence; inhibition, % at 9.12 µM; 640,000 tested, 1.4% active; AID 1259422; in the data active = inhibition above about 32%;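 note: 0% = median of test compound wells and 100% = reference inhibitor wells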
# GPR151 confirm = human GPR151 activation, confirmation screen; shares compounds with GPR151 activ; GPR151 PathHunter beta-arrestin cells, luminescence, 90 min; % of EA-reagent control over plate median; activation, % at 11.2 µM; 6,700 tested, under 10 active;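 active = mean percent activation across replicates above the confirmation screen cutoff of 4.91%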
# GPR119 ag = GPR119 activation, counter-screen for GPR151 activators; activation, % at 11.2 µM; GPR119 PathHunter beta-arrestin cells, luminescence, 90 min; 0 = compound-well median, 100 = enzyme-acceptor control; AID 1508611; 6,700 tested, 0.3% active; shares compounds with GPR151 activ;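 active = mean percent activation in the counterscreen above 29.09%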;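 note: counterscreen on off-target GPR119 to flag nonselective hits from the GPR151 activator screen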
# The depositor's hits bear a star; nt = not tested or not shown; ! = a repeat was not active.
SMILES,FBW7 activator,GPR151 activ,MITF inh,TEAD-YAP block,GPR151 confirm,GPR119 ag
CC(=O)Oc1cccc(N2C(=S)NC(C)(C)C=C2C)c1,-0.1,-0.3,8.0,4.2,nt,nt
COc1ccc(C=O)cc1OC(=O)c1cccc2ccccc12,0.0,10.2*,10.9,-0.7,-1.2,-14.9
CN(Cc1c(C(=O)N2CCCC2)nc2sccn12)CC(O)c1ccccc1 (centres undefined),0.1,5.8*,6.8,9.7,0.9,4.5
CCC(CO)Nc1ccc2ncc(-c3cccc4cccnc34)n2n1 (centres undefined),-0.1,-0.3,-9.8,1.4,nt,nt
CC(C)N(CCNc1nc(Nc2ccccn2)nc2c1ncn2C1CCCCC1)C(C)C,-0.1,6.4*,1.9,16.1,-0.2,-13.2
CC(=O)Nc1ccc(Nc2cc(C)nc(Nc3ccccc3)n2)cc1,0.1,0.5,6.2,-16.9,nt,nt
CCc1cc2c(=O)c(-c3ccc4c(c3)OCCO4)coc2cc1OC(C)C(=O)OC (centres undefined),0.6,6.8*,3.6,4.2,2.8,-1.5
CN1CCCC(n2nc(Cc3ccc(Cl)cc3)c3ccccc3c2=O)CC1 (centres undefined),0.1,5.4*!,-19.7,2.8,2.5,28.4
CC(C)(C)NC(=O)C(c1ccccn1)N(Cc1ccccc1)C(=O)c1csnn1 (centres undefined),0.6,4.9*,6.8,7.5,-0.4,-3.4
COc1cccc(CCNC(=O)c2cc(COc3ccc4ncccc4c3)on2)c1,-0.1,5.9*,-5.2,31.9,-1.2,-16.9
COc1ccc(CCNc2cc(C)nc(Nc3ccncc3)n2)cc1,-0.1,1.4,-3.5,-3.7,nt,nt
O=C(c1ccc(Br)c(S(=O)(=O)N2CCCCC2)c1)N1CCCCC1,0.1,10.6*,-11.3,-10.3,1.7,14.1
O=[N+]([O-])c1ccc(CSC2=NCCN2S(=O)(=O)c2ccc([N+](=O)[O-])cc2)cc1,-0.1,1.7,3.5,3.9,nt,nt
COc1ccc(NC(=O)CNCCN2CCCCC2)cc1,0.0,-1.1,22.0,-4.8,nt,nt
COc1ccc(-c2noc(CSc3nc(N)c(-c4ccccc4)c(=O)[nH]3)n2)cc1OC,-0.1,5.7*,-11.5,5.5,-0.3,-1.1
CC(=O)N1CCc2c(sc(NC(=O)Cc3ccccc3)c2C(N)=O)C1,-0.1,5.3*,2.9,1.2,0.2,0.4
COC(=O)COc1ccc(CNC2CCCCCCC2)cc1,-0.4,5.4*,0.1,2.8,0.2,4.0
O=C1C(=O)N(CCN2CCOCC2)C(c2cccnc2)/C1=C(/O)c1ccc(S(=O)(=O)N2CCOCC2)cc1 (centres undefined),0.1,6.5*,13.7,3.1,0.7,3.1
CCCCN(C)c1nnc(NC(=O)Nc2ccc(Cl)cc2)s1,-0.2,7.5*,5.0,-10.7,0.9,1.4
O=C(CSc1n[nH]c(-c2ccncc2)n1)c1ccc(Cl)cc1,0.0,5.0*,-12.4,1.8,-1.4,-6.4
Clc1ccccc1OCc1nc(-c2ccccn2)no1,0.0,-6.9,13.0,-27.1,nt,nt
CCc1ccc2[nH]c3nc(N/N=C/c4cccc(O)c4)nnc3c2c1,-0.1,6.7*,16.3,-7.7,-0.6,1.8
COc1cc(C(C)=O)ccc1OCC(O)CNCC1(N2CCCCC2)CCCCC1 (centres undefined),0.3,-1.6,41.7,2.1,nt,nt
CC(C)C[C@@H]1NC(=O)[C@@H]2C[C@H](NC(=O)c3c(Cl)cccc3Cl)CN2C1=O,-0.1,-0.2,-2.4,-6.4,nt,nt
CCOCCc1nnc(NC(=O)CC(c2ccccc2)c2ccccc2)s1,0.6,8.6*,20.2,2.2,0.4,9.3
SMILES,FBW7 activator,GPR151 activ,MITF inh,TEAD-YAP block,GPR151 confirm,GPR119 ag
O=C(c1ccc([N+](=O)[O-])cc1)N1CCC(C(=O)N2CCN(c3ccccc3)CC2)CC1,-0.1,11.3*,10.4,0.8,0.1,0.1
CCOC(=O)C1=C(C)NC2=C(C(=O)C(C(=O)OC)C(C)C2)C1c1ccccc1OC(C)C (centres undefined),0.2,5.2*!,-4.2,-8.7,1.0,4.8
CC(C)OCCCNC(=O)CC1C(=O)NCCN1C (centres undefined),-0.1,5.8*,-1.2,1.2,0.1,4.2
CCN(CC)C(=O)C1CCCN(c2nc(Nc3ccccc3)nc(N(CC)CC)n2)C1 (centres undefined),-0.3,5.7*,2.7,2.3,-1.2,-12.3
CC1CCCN(C(=O)Cn2nc(Cc3cccnc3)c3ccccc3c2=O)C1 (centres undefined),-0.3,0.2,2.9,3.0,nt,nt
Cc1c(C(=O)c2ccccc2)oc2ccc(NC(=O)c3cccs3)cc12,-0.2,-1.5,5.2,-54.2,nt,nt
COc1cc(/C=C2/SC(N3CCN(c4ccc([N+](=O)[O-])cc4)CC3)=NC2=O)ccc1O,0.6,0.8,8.0,11.6,nt,nt
CNS(=O)(=O)c1ccc(NC(=O)c2sc3ccccc3c2Cl)cc1,0.1,0.2,-4.7,-15.2,nt,nt
O=C(O)c1ccc(N2C(=O)C3CC=CCC3C2=O)cc1 (centres undefined),0.3,0.3,5.8,6.6,nt,nt
C=CCSc1nnc(-c2c[nH]c3ccccc23)n1C,0.4,3.8,22.0,-28.8,nt,nt
Cc1cc(=O)[nH]c(NCCc2ccccc2)n1,-0.2,0.3,6.4,8.0,nt,nt
Cc1ccc(OCCCCn2cnc3ccccc3c2=O)cc1,0.1,5.5*,9.8,2.4,-0.2,-4.0
O=C(CSc1nc2ccccc2[nH]1)Nc1ccc(Cl)cc1,0.7,0.2,14.4,-8.5,nt,nt
COc1ccccc1C(=O)Nc1nnc(-c2ccc(Cl)cc2)o1,-0.1,5.5*,-2.1,-18.2,0.4,4.8
CCOc1cc(C=C2C(=O)c3ccccc3C2=O)ccc1OC(C)=O,-0.2,10.2*,5.6,15.1,-0.6,-15.9
O=C(Nc1nc(-c2ccncc2)cs1)c1ccccc1I,0.0,6.3*,-1.1,-14.6,0.8,11.4
O=C(COC(=O)c1ccccc1)c1ccc2ccccc2c1,-0.1,5.4*,0.1,6.0,-1.1,-18.5
O=C(O)CCC1([N+](=O)[O-])CCCCC1,0.0,-0.2,1.8,9.6,nt,nt
COc1cc(Nc2nc(NCCCN3CCCC3=O)c3ncn(C(C)C)c3n2)cc(OC)c1OC,-0.1,13.0*,-2.9,6.7,1.3,0.5
COc1ccc(C(C)=O)cc1CC1(C)C(=O)Nc2c(-c3ccco3)cccc21 (centres undefined),-0.2,-0.5,-0.3,0.9,nt,nt
CC1CCN(C(=O)CSc2nc(Nc3ccc(F)c(F)c3)c3ccccc3n2)CC1,0.1,1.0,4.7,2.2,nt,nt
CC(C)(C)c1ccc(OCCCN2C(=O)C(=O)c3ccccc32)cc1,0.4,-0.7,11.6,5.8,nt,nt

# From PubChem
